In the supplement of paper PMC11219838:
A number with no mark means an inactive call.

Legend:
Conditions in all cases: 60 µM; 5 days; temperature: 20 °C
[1] = tested on: Meloidogyne hapla J2; experiment: proportion of mobile M. hapla J2 relative to DMSO control (fraction of DMSO control); higher = more viable, less nematicidal, active = 0.7 or less
Method in brief: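 About 25 M. hapla J2 were added per 96-well well in distilled water, and compound was pinned to 60 µM final (0.6% v/v DMSO). Sealed plates were shaken at 200 rpm for 5 days at 20 °C, then 2 µL 1 M NaOH was added before microscopic mobility scoring. Mobility was divided by the mean of eight DMSO wells on the same plate, and two biological replicates were averaged.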

[2] = tested on: Ditylenchus dipsaci; experiment: proportion of mobile D. dipsaci (mixed stage) relative to DMSO control (fraction of DMSO control); higher = more viable, less nematicidal, active = 0.86 or less; extreme values may be limits of the assay
Method in brief: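 D. dipsaci were grown on pea plants in Gamborg B-5 agar and extracted through a filter funnel into water, and about 20 worms were added per 96-well well in distilled water. Compound was pinned to 60 µM final (0.6% v/v DMSO), and sealed plates were shaken at 200 rpm for 5 days at 20 °C. After 2 µL 1 M NaOH was added, mobile worms were scored microscopically. Mobility was expressed relative to DMSO controls and averaged over two biological replicates.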

[3] = tested on: Caenorhabditis elegans dauer (daf-2(e1370)); experiment: proportion of mobile C. elegans dauer larvae relative to DMSO control (fraction of DMSO control); higher = more viable, less nematicidal, active = 0.63 or less; extreme values may be limits of the assay
Method in brief: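 The proportion of mobile worms, relative to DMSO wells, was scored by dissection microscope and averaged over two biological replicates. Worms were C. elegans dauers, about 20 per well in liquid NGM in 96-well plates, generated from synchronized larvae on MYOB plates with E. coli OP50 at 25 °C for 48 h. They were treated with compound pinned to 60 µM final (0.6% v/v DMSO) and kept in sealed plates shaken at 200 rpm for 5 days at 20 °C.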

Row | Structure (SMILES) | proportion of mobile M. hapla J2 [1] | proportion of mobile D. dipsaci [2] | proportion of mobile C. elegans dauer larvae [3]
1 | Cc1cc(Br)ccc1OCc1nc(-c2ccccn2)no1 | 0.973 | 1 | –
2 | COc1ccc(-c2noc(-c3ccccc3C(=O)Nc3ccc(NC(C)=O)cc3)n2)cc1 | 0.923 | 1 | –
3 | Cc1cc(OCc2nc(-c3cccnc3)no2)c(C)c(C)c1Br | 0.934 | 1 | –
4 | Cc1nc(CSc2nnc(-c3ccccc3)o2)cs1 | 0.282 (active) | 1 | –
5 | COc1ccccc1-c1nc(-c2cccc(Br)c2)no1 | 1.04 | 1 | –
6 | CCCOc1ccc(-c2ccc(-c3nc(-c4ccccn4)no3)cc2)cc1 | 0.969 | 1 | –
7 | Brc1ccc(-c2noc(COc3ccccc3)n2)cc1 | 0.602 (active) | 1 | –
8 | COc1ccccc1-c1nc(-c2ccccc2)no1 | 1 | 1 | –
9 | CCOc1ccc(-c2nc(-c3ccccc3C)no2)cc1 | 0.692 (active) | 1 | –
10 | Clc1ccc(-c2noc(-c3ccccc3Br)n2)cc1 | 0.995 | 1 | –
11 | Cc1ccc(C(=O)Nc2ccccc2-c2nc(-c3cccnc3)no2)cc1C | 0.962 | 1 | –
12 | Cc1cc(Cl)ccc1OCc1nc(-c2ccc(F)cc2)no1 | 0.859 | 1 | –
13 | CCOc1ccccc1-c1nnc(SCC(=O)c2ccccc2)o1 | 1.01 | 1 | –
14 | CC(C)Oc1ccc(-c2nc(-c3ccccc3)no2)cc1 | 0.993 | 1 | –
15 | COc1ccc(-c2noc(COc3ccccc3Cl)n2)cc1 | 1.04 | 1 | –
16 | COc1ccc(-c2noc(CSc3nc4cc(C)ccc4[nH]3)n2)cc1 | 0.861 | 1 | –
17 | Cc1cccc(-c2noc(-c3ccc(C)cc3Cl)n2)c1 | 0.964 | 1 | –
18 | CCOC(=O)c1c(NC(=O)CSc2nnc(-c3ccccc3OCC)o2)sc(C(C)=O)c1C | 0.918 | 1 | –
19 | O=C(CSc1nnc(-c2cccc(Br)c2)o1)N1CCCCC1 | 0.915 | 1 | –
20 | COc1ccc(-c2nnc(SCC(=O)Nc3ccc(C)cc3Br)o2)cc1 | 1.01 | 1 | –

Row | Structure (SMILES) | proportion of mobile M. hapla J2 [1] | proportion of mobile D. dipsaci [2] | proportion of mobile C. elegans dauer larvae [3]
21 | Cn1c(SCc2nnc(-c3ccccc3)o2)nnc1-c1ccco1 | 0.827 | 1 | –
22 | O=C(CSc1nnc(-c2ccc(Cl)cc2Cl)o1)c1ccc2c(c1)OCCO2 | 0.719 | 1 | –
23 | Cc1ccccc1OCc1nc(-c2ccc(Cl)cc2)no1 | 1.04 | 1 | –
24 | Fc1ccc(-c2noc(COc3ccccc3Cl)n2)cc1 | – | 1 | 1
25 | CCOc1cc(-c2nc(-c3ccc(OC)cc3)no2)cc(OCC)c1OCC | 0.998 | 1 | –
26 | Cc1ccoc1-c1nnc(-c2ccco2)o1 | 0.949 | 0.833 (active) | –
27 | Cc1ccc(-c2noc(COc3ccc(C)cc3C)n2)cc1 | 1.02 | 1 | –
28 | COc1cccc(-c2noc(CSc3ccc(Cl)cc3)n2)c1 | 1.03 | 1 | –
29 | COc1ccc(-c2noc(CSc3ccc(C)cc3)n2)cc1 | 1.03 | 1 | –
30 | COc1ccc(-c2nnc(SCc3csc(N)n3)o2)cc1 | 0.941 | 1 | –
31 | N#Cc1ccc(OCc2nc(-c3ccc(Br)o3)no2)cc1 | 1.06 | 1 | –
32 | Cc1ccc(-c2noc(C3CCCCC3)n2)cc1 | 1.05 | 1 | –
33 | Cc1ccc(-c2nc(-c3cccc(C)c3)no2)cc1 | 0.87 | 1 | –
34 | c1ccc(OCc2nc(-c3cccs3)no2)cc1 | 0.652 (active) | 1 | –
35 | Cc1ccc(-c2noc(COc3ccc(Cl)cc3C)n2)cc1 | 0.996 | 1 | –
36 | Brc1cccc(-c2nc(-c3ccccc3)no2)c1 | 1.02 | 1 | –
37 | COc1ccc(-c2noc(-c3ccc(C)cc3Cl)n2)cc1 | 0.969 | 1 | –
38 | Brc1ccccc1-c1nc(-c2ccccn2)no1 | 0.678 (active) | 1 | –
39 | COc1ccc(-c2nnc(SCC(=O)Nc3ccccc3C(C)C)o2)cc1 | 0.877 | 1 | –
40 | COc1ccccc1-c1noc(-c2ccc(C(C)(C)C)cc2)n1 | 1.03 | 1 | –
